Reference: the supplement of paper PMC13380429

System: Vero E6 infected with SARS-CoV-2
Experiment: inhibition of SARS-CoV-2 cytopathic effect; higher = more antiviral protection, active = above 15
Settings: 48 h

Measured: inhibition of SARS-CoV-2 cytopathic effect

CCCCOc1ccc(OCCCN2CCOCC2)cc1 [pramoxine]
inactive: 1 nM -3.87% | 8.33 nM -1.02% | 100 nM -1.18% | 833.33 nM -1.83% | 10000 nM 0.79%

OC[C@H]1O[C@@H](c2ccc(Cl)c(Cc3ccc(O[C@H]4CCOC4)cc3)c2)[C@H](O)[C@@H](O)[C@@H]1O [empagliflozin]
inactive: 1 nM 1.11% | 8.33 nM -0.27% | 100 nM 0.91% | 833.33 nM 1.13% | 10000 nM -2.24%

OC(c1ccccc1)(c1ccccc1)C12CC[N+](CCOCc3ccccc3)(CC1)CC2 [umeclidinium]
inactive: 1 nM -0.48% | 8.33 nM 1.77% | 100 nM 0.73% | 833.33 nM 1.46% | 10000 nM 1.64%

CS(=O)(=O)c1ccc([C@@H](CC2CCCC2)C(=O)Nc2nccs2)cc1
inactive: 1 nM -0.6% | 8.33 nM -1.12% | 100 nM 1.31% | 833.33 nM 1.71% | 10000 nM 1.96%

C[C@]12CC[C@H]3[C@@H](CC[C@]4(O)C[C@@H](O)CC[C@]34C=O)[C@@]1(O)CC[C@@H]2C1=CC(=O)OC1 [K-strophanthidin]
inactive: 1 nM 0.01% | 8.33 nM 0.18% | 100 nM -5.59% | 833.33 nM -12.1% | 10000 nM -16.9%

COC1(C2=NCCN2)COc2ccccc2O1 (stereo not given)
inactive: 1 nM 0.37% | 8.33 nM 1.98% | 100 nM -0.68% | 833.33 nM 1.5% | 10000 nM 1.58%

O=C(CCCCCCCC(=O)NCCO)NCCO [adelmidrol]
inactive: 1 nM -2.2% | 8.33 nM 2.3% | 100 nM 5.54% | 833.33 nM -1.21% | 10000 nM 0.2%

CCN(CC)CCOC(=O)C1(c2ccc([N+](=O)[O-])cc2)CCCC1 [nitrocaramiphen]
inactive: 1 nM -3.06% | 8.33 nM 1.17% | 100 nM 1.69% | 833.33 nM -0.19% | 10000 nM -0.92%

NC(=O)c1ccc(-c2nc(-c3ccccn3)c(-c3ccc4c(c3)OCO4)[nH]2)cc1
inactive: 1 nM -0.24% | 8.33 nM 0.7% | 100 nM 0.26% | 833.33 nM -3.74% | 10000 nM -3.14%

O=C(O)C[C@H](O)C(=O)O [malic-acid]
inactive: 1 nM -0.21% | 8.33 nM -2.53% | 100 nM -1.2% | 833.33 nM 3.51% | 10000 nM 1.76%

CC(=O)Nc1nnc(S(N)(=O)=O)s1 [acetazolamide]
inactive: 1 nM -0.16% | 8.33 nM -1.99% | 100 nM -1.3% | 833.33 nM -2.21% | 10000 nM -1.25%

C/C(=C\C(=O)OCCCCCCCCC(=O)O)C[C@@H]1OC[C@H](C[C@@H]2O[C@H]2[C@@H](C)[C@H](C)O)[C@@H](O)[C@H]1O [mupirocin]
inactive: 1 nM -1.43% | 8.33 nM -0.61% | 100 nM 0.52% | 833.33 nM 2.09% | 10000 nM 1.36%

C[C@H](NC(=O)[C@@H](O)c1cc(F)cc(F)c1)C(=O)N[C@@H]1C(=O)N(C)c2ccccc2-c2ccccc21
inactive: 1 nM -3.7% | 8.33 nM -4.79% | 100 nM -8.67% | 833.33 nM -14% | 10000 nM -7.15%

CC(=O)SC[C@@H](Cc1ccccc1)C(=O)NCC(=O)OCc1ccccc1 (racemic) [racecadotril]
inactive: 1 nM 1.48% | 8.33 nM 1.8% | 100 nM 0.82% | 833.33 nM 1.15% | 10000 nM -5.3%

CCOC(=O)C1=C(C)NC(c2ccccc2)=C(C(=O)OCc2ccc([N+](=O)[O-])cc2)[C@@H]1C#Cc1ccccc1
inactive: 1 nM 2.05% | 8.33 nM -1.34% | 100 nM 0.42% | 833.33 nM 1.51% | 10000 nM 3.9%

O=C(NCCN1CCN(c2ncccn2)CC1)C12CC3CC(CC(C3)C1)C2 [adatanserin]
inactive: 1 nM -1.23% | 8.33 nM 0.62% | 100 nM -2.77% | 833.33 nM 2.26% | 10000 nM -1.99%

CNC[C@@H]1CC[C@@H](N)[C@@H](O[C@H]2[C@H](O)[C@@H](O[C@H]3OC[C@](C)(O)[C@H](NC)[C@H]3O)[C@H](N)C[C@@H]2N)O1 [micronomicin]
inactive: 1 nM 0.04% | 8.33 nM 1.42% | 100 nM 0.72% | 833.33 nM 3.66% | 10000 nM -0.03%
